According to PubChem BioAssay (NCI):
The panel holds about 83,000 compounds, 20% with a hit somewhere; the sample as a whole holds those more often.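 Compound tested at a single concentration for 48 hours in 96-well plates; a percent growth value below 10 was scored as active.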 A number with no mark means an inactive call. Activity calls are given as the source filed them.

Legend:
Assay in all cases: NCI-60 one-dose screen, 48 h (100 = growth as untreated, 0 = no growth, -100 = all killed)
Conditions in all cases: 10 µM unless noted
[1] = system: T-47D breast
[2] = system: BT-549 breast
[3] = system: MDA-MB-435 melanoma
[4] = system: SW-620 colon
[5] = system: MCF7 breast
[6] = system: HCC-2998 colon
[7] = system: KM12 colon
[8] = system: HCT-116 colon

CCN1C(=O)C(C)C=C(C)C=C1C (stereo not given)
growth [1]: 102% | growth [2]: 124% | growth [3]: 114% | growth [4]: 114% | growth [5]: 106% | growth [6]: 103% | growth [7]: 100%

CSC1=N/C(=C\c2cccc(OCc3ccc(Cl)cc3)c2)C(=O)N1
growth [1]: 59.4% | growth [2]: 88.1% | growth [3]: 80.6% | growth [4]: 88.1% | growth [5]: 83% | growth [6]: 93% | growth [7]: 79.8%

CCN(CC)CC(=O)Nc1c(C)ccc(N)c1C
growth [1]: 96.6% | growth [2]: 97.2% | growth [3]: 99.8% | growth [4]: 104% | growth [5]: 92.4% | growth [6]: 96.8% | growth [7]: 114%

Cn1cnc([N+](=O)[O-])c1S(=O)(=O)Oc1ccccc1
growth [1]: 5.06% (active) | growth [2]: 100% | growth [3]: 101% | growth [4]: 56% | growth [5]: 84.3% | growth [6]: 101% | growth [7]: 100%

O=C(O)c1cc2cc(OCc3ccccc3)ccc2[nH]1
growth [1]: 101% | growth [2]: 84.9% | growth [3]: 111% | growth [4]: 102% | growth [5]: 62.4% | growth [6]: 104% | growth [7]: 96.8%

COc1cc(OC)c2sc(-c3ccc(-n4cncc4-c4ccc(OC)c(N)c4)cc3)nc2c1
growth [1]: 77.2% | growth [2]: 75.2% | growth [3]: 68.8% | growth [4]: 89.1% | growth [5]: 67.3% | growth [6]: 91.8% | growth [7]: 77.7%

CC(=O)NC1C(O[C@H]2C[C@H]3[C@@H]4CC=C5C[C@@H](O)CC[C@]5(C)[C@H]4CC[C@]3(C)[C@H]2[C@H](C)C(=O)CCC(C)C)OCC(O)C1O (stereo not given in full)
growth [1]: 45.4% | growth [2]: 31.3% | growth [3]: 35.3% | growth [4]: 49.4% | growth [5]: 43.4% | growth [6]: 89.5% | growth [7]: 70.1%

O=C(c1ccc(OCCN2CCCCC2)cc1)c1c(-c2ccc(O)cc2)sc2cc(O)ccc12
growth [1]: 65.5% | growth [2]: 66.4% | growth [3]: 90.5% | growth [4]: 98.2% | growth [5]: 31.9% | growth [6]: 103% | growth [7]: 103%

O=C1OCC2=C1C(c1ccccc1)c1cc3c(cc1N2CCO)CCC3 (stereo not given)
growth [1]: 37.8% | growth [2]: -1.32% (active) | growth [3]: -31.9% (active) | growth [4]: 21.5% | growth [5]: -3.45% (active) | growth [6]: -19.8% (active) | growth [7]: 11.2%

COc1cc(-c2nn(C(=O)NCCN3CCN(C)CC3)cc2-c2ccncc2)ccc1Cl
growth [1]: 62.2% | growth [2]: 88.1% | growth [3]: 80.4% | growth [4]: 111% | growth [5]: 76.5% | growth [6]: 93.7% | growth [7]: 96.4%

COc1cccc(/C=N\Nc2ccc([N+](=O)[O-])cn2)c1O
growth [1]: 30.1% | growth [2]: 71.8% | growth [3]: 54.3% | growth [4]: 38% | growth [8]: 8.72% (active) | growth [6]: 82.2% | growth [7]: 78.4%

CCOc1cc(/C=N\NC(=O)C[N+](C)(C)C)ccc1O
growth [1]: 94.1% | growth [2]: 117% | growth [3]: 109% | growth [4]: 110% | growth [5]: 105% | growth [6]: 104% | growth [7]: 109%

OC(CCCCCCCCC(O)CN1CCc2ccccc2C1)CN1CCc2ccccc2C1 (stereo not given)
growth [1]: 99.6% | growth [2]: 101% | growth [3]: 99.8% | growth [4]: 104% | growth [5]: 95.9% | growth [6]: 102% | growth [7]: 106%

CCOC(=O)C1=C(C(=O)OCC)N(c2cc(OC)c(OC)c(OC)c2)C(N)=C(C#N)C1c1cc(=O)[nH]c2ccccc12 (stereo not given)
growth [1]: 95.4% | growth [2]: 96.5% | growth [3]: 96.6% | growth [4]: 99.2% | growth [5]: 96% | growth [6]: 108% | growth [7]: 102%

CC(C)(C)c1nn(-c2ccccc2)c2c1C(=O)CSC(c1ccc3c(c1)OCO3)N2 (stereo not given)
growth [1]: 84.4% | growth [2]: 112% | growth [3]: 99.6% | growth [4]: 108% | growth [5]: 90.3% | growth [6]: 105% | growth [7]: 101%

CCN(CC)c1ccc(/C=C2/NC(=O)NC2=O)cc1
growth [1]: 16.2% | growth [2]: 38.9% | growth [3]: -34.1% (active) | growth [4]: 29% | growth [5]: 6.89% (active) | growth [6]: 39.5% | growth [7]: 20.5%

Cc1c(C(=O)Nc2ccccc2F)sc2c(=O)[nH]cnc12
growth [1]: 90% | growth [2]: 85.3% | growth [3]: 6.84% (active) | growth [4]: 76.8% | growth [5]: 76.9% | growth [6]: 93.2% | growth [7]: 61.8%

O=C(CSc1nnc(Cc2ccccc2Nc2c(Cl)cccc2Cl)n1-c1ccccc1)N1N=C(c2ccc3ccccc3c2)CC1c1ccc(Cl)cc1 (stereo not given)
growth [1]: 71.5% | growth [2]: 103% | growth [3]: 98.8% | growth [4]: 108% | growth [5]: 95% | growth [6]: 93.7% | growth [7]: 108%

COc1cnc2c(c1)C(=O)c1c-2n(CCCN2CCN(C)CC2)c(=O)c2cc(Cl)ccc12
growth [1]: 8.74% (active) | growth [2]: 56.5% | growth [3]: 38% | growth [4]: 1.45% (active) | growth [5]: 20.8% | growth [6]: 66.8% | growth [7]: 45.5%

CN1C2CCC1/C(=C\c1ccc(Cl)cc1)C(=O)/C2=C/c1ccc(Cl)cc1
growth [1]: 59.7% | growth [2]: 70.6% | growth [3]: 63.9% | growth [4]: 57.5% | growth [5]: 22.7% | growth [6]: 112% | growth [7]: 54.3%

CCOC(=O)c1cc(C(=O)OCC)c(C)nc1C
growth [1]: 102% | growth [2]: 115% | growth [3]: 105% | growth [4]: 110% | growth [5]: 90.9% | growth [6]: 103% | growth [7]: 111%

C=C1C(=O)O[C@H]2[C@H]1CC/C(COC(=O)N[C@@H](Cc1c[nH]c3ccccc13)C(=O)OC)=C\CC[C@@]1(C)O[C@@H]21
growth [1]: -16.9% (active) | growth [2]: 45.3% | growth [3]: 49.1% | growth [4]: -6.63% (active) | growth [8]: -78% (active) | growth [6]: 82.4% | growth [7]: 74.6%

COc1cccc(-c2nc3sccn3c2-c2ccnc(NCCN3CCCN(C)S3(=O)=O)n2)c1
growth [1]: 72.4% | growth [2]: 100% | growth [3]: 57.7% | growth [4]: 131% | growth [8]: 78.1% | growth [6]: 114% | growth [7]: 100%

O=C(Nc1ccc(Cl)cc1)c1cc(-c2ccc(Cl)cc2)c2sc(=O)[nH]c2n1
growth [1]: -22.8% (active) | growth [2]: 1.28% (active) | growth [3]: 7.39% (active) | growth [4]: 8.1% (active) | growth [8]: 0.269% (active) | growth [6]: 19.1% | growth [7]: 4.21% (active)

CCCCOc1nc2ccccc2cc1/C=C/c1cc(/C=C/c2cc3ccccc3nc2OCCCC)n(-c2ccccc2)n1
growth [1]: 102% | growth [2]: 93.2% | growth [3]: 108% | growth [4]: 101% | growth [8]: 93.1% | growth [6]: 119% | growth [7]: 103%

O=C1/C(=C/c2ccccc2)SC(=Nc2ccccc2)N1Nc1ccccc1
growth [1]: 5.78% (active) | growth [2]: -19.3% (active) | growth [3]: -25.4% (active) | growth [4]: 13.1% | growth [8]: -23.4% (active) | growth [6]: 20.3% | growth [7]: 3.45% (active)

COc1ccc2nc(C)cc(Sc3nc4ccccc4s3)c2c1
growth [1]: 32.5% | growth [2]: -11.8% (active) | growth [3]: 17.2% | growth [4]: 31.3% | growth [8]: 24.5% | growth [6]: 73.8% | growth [7]: 50.5%

CC(=O)Nc1ccc(/C=N/N2CCCCCC2)cc1
growth [1]: 100% | growth [2]: 91.5% | growth [3]: 95.6% | growth [4]: 100% | growth [8]: 99.5% | growth [6]: 109% | growth [7]: 97.8%

CC(=O)O[C@H]1CC[C@]2(C)[C@H]3CC=C4[C@@H]5CC(C)(C)CC[C@]5(C(=O)OCC(COC(=O)C(Cl)Cl)(COC(=O)C(Cl)Cl)NC(=O)C(Cl)Cl)CC[C@@]4(C)[C@]3(C)CC[C@H]2C1(C)C
growth [1]: 32.7% | growth [2]: 75.2% | growth [3]: 78.6% | growth [4]: 79.4% | growth [8]: 26.7% | growth [6]: 86.9% | growth [7]: 52.2%

COc1ccccc1CNCCCN1C(=O)c2ccc3c4c(ccc(c24)C1=O)C(=O)N(CCCOCCCCOCCCN)C3=O
growth [1]: -56.8% (active) | growth [2]: 27.4% | growth [3]: -84.6% (active) | growth [4]: -60.6% (active) | growth [8]: -68.7% (active) | growth [6]: -53.5% (active) | growth [7]: -59% (active)

O=C(CC(=O)c1cccc(Cl)c1)c1cccc(Cl)c1
growth [1]: 37.2% | growth [2]: 47.6% | growth [3]: 47.9% | growth [5]: 25.4% | growth [8]: 19.8% | growth [6]: 35% | growth [7]: 41.9%

CCCCSc1ncnc2c1ncn2C1CCCCO1 (stereo not given)
growth [1]: 104% | growth [2]: 107% | growth [3]: 115% | growth [5]: 91.5% | growth [8]: 100% | growth [6]: 111% | growth [7]: 108%

O=S1(=O)NCCN1CCNc1nccc(-c2c(-c3cccc(O)c3)nc3sccn23)n1
growth [1]: 106% | growth [2]: 135% | growth [3]: 34.7% | growth [5]: 103% | growth [8]: 97.8% | growth [6]: 113% | growth [7]: 108%

COc1ccc2[nH]cc(C3(c4c[nH]c5ccc(OC)cc45)C(=O)Nc4ccc(F)cc43)c2c1
growth [1]: 93.7% | growth [2]: 80.1% | growth [3]: 9.03% (active) | growth [5]: 66.2% | growth [8]: 69% | growth [6]: 72% | growth [7]: 51.1%

O=C(c1ccccc1)C1OC1C(=O)c1ccccc1 (stereo not given)
growth [1]: -7.04% (active) | growth [2]: 92.1% | growth [3]: 1.06% (active) | growth [5]: 16.8% | growth [8]: -5.13% (active) | growth [6]: 69.8% | growth [7]: 55.5%
